# Abs 340nm – absorbance at 340 nm. fold change at 10 µM. compound absorbance at 340 nm, fold over control. AID 708. 65,000 tested, under 10 active;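 active = at 10 µM dose, initial 340 nm absorbance at least 2 fold that of control wells; inactive = change under 2 fold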;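 note: initial absorbance extrapolated from kinetic A340 decline of NADH oxidation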
# MK inhibit – S. pneumoniae mevalonate kinase inhibition | purified MK, PK/LDH-coupled NADH absorbance 340 nm | inhibition, % at 10 µM | 0.48% of 65,000 active;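 active = ranked among the strongest by inhibition in the single 10 µM screen, a fixed top-ranked set picked for dose follow-up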
# Spn DPM-DC inh – inhibitors of Streptococcus pneumoniae diphosphomevalonate decarboxylase. 0.49% of 65,000 active. purified DPM-DC, PK/LDH coupled NADH fluorescence. calls only at 10 µM. AID 556;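 active = the 320 compounds with the highest percent inhibition in the single-dose primary screen, excluding strongly autofluorescent ones, cut at about 32% in these data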;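 note: kinetic rate of NADH fluorescence loss reporting ADP formed by the decarboxylase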
# NADH enzymes – inhibitors of enzymes used to reach an NAD/NADH endpoint. coupled PK/LDH NADH assays, four targets. IC50, µM (top dose mostly 10 µM), for the others: at the highest dose inhibition. 0.02% of 65,000 active. AID 774;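 active = single-dose screening hits from any of four coupled enzyme assays that gave an IC50 when retested across doses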;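 note: the DPM-DC format reads NADH fluorescence rather than 340 nm absorbance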
# Autofluor 339 – intrinsic fluorescence of library compounds, ex339/em460 – biochemical, MLSMR library, data from DPM-DC assay, artefact control, profiling panel. compound autofluorescence, ex339/em460 nm, NADH buffer; active compounds read high; 1 = no-compound wells, NADH background. fluorescence fold increase at 10 µM. 5.5% of 65,000 active;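 active = at 10 µM, mean starting fluorescence two-fold or more over control wells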;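 note: signal is the first read of a kinetic run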
# PMK inhibit – S. pneumoniae PMK inhibition; purified PMK, PK/LDH-coupled NADH absorbance 340 nm; inhibition, % at 10 µM; 0.49% of 65,000 active; AID 539;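 active = top-ranked compounds by inhibition in the single 10 µM screen, taking a fixed number of the strongest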;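 note: 0% = full reaction with DMSO carrier and 100% = background rate without enzyme reaction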
# Numbers without * were called inactive; i = inactive; · = no result shown; + = active, no number; [ ] = remark or other dose. Only some compounds are listed: those with a hit (about 6.8% of all), similar ones and a draw of the others.
SMILES,Abs 340nm,MK inhibit,Spn DPM-DC inh,NADH enzymes,Autofluor 339,PMK inhibit
CCOc1ccc2cc(C#N)c(SCC(=O)N3CCOCC3)nc2c1,1.02,11.0,·,3.0%,2.73*,3.0
N#Cc1nc(-c2ccco2)oc1N1CCN(c2cccc(Cl)c2)CC1,1.02,12.0,i,6.0%,1.2,11.0
Clc1cc(NCc2cccs2)ccc1N1CCOCC1,1,6.0,i,6.0%,1.08,11.0
CC1CN(S(=O)(=O)c2cccc(C(=O)OCc3cc(=O)oc4cc(O)ccc34)c2)CC(C)O1 (configuration not stated),1,5.0,·,3.0%,3.43*,8.0
Cc1ccc(OCCCN(C)C)c(Br)c1,1.05,45.0*,i,19.0%,1.1,13.0
Cc1ccc(-c2cnc(-c3ccncc3)o2)cc1,1.15,4.0,·,8.0%,2.17*,11.0
CCOc1ncccc1C(=O)OCC(=O)c1c(N)n(C)c(=O)n(C)c1=O,1.02,14.0,i,5.0%,1.12,0.0
CCOC(=O)Cn1c2ccccc2c2nc3ccccc3nc21,1.11,2.0,i,3.0%,2.89*,6.0
Cc1ccc(-c2nc(-c3cccnc3)no2)cc1,1.04,6.0,i,7.0%,1.12,3.0
COc1ccc(C(=O)c2oc3ccccc3c2N)cc1,1.08,10.0,i,9.0%,1.49,0.0
Cc1ccc(-c2noc(-c3ccccc3Br)n2)cc1,1.02,6.0,i,3.0%,1.11,2.0
Cc1ccc(-c2nnn(CC(=O)Nc3ccccc3-c3ccccc3)n2)c(-n2cnnn2)c1,0.97,4.0,i,3.0%,1.09,5.0
CCOC(=O)c1cccc(NC(=O)c2cnccn2)c1,1.01,10.0,i,7.0%,1.03,10.0
CCOC(=O)c1sc2nc(NC(=O)c3cccs3)sc2c1C,1.09,0.0,·,0.0%,2.08*,0.0
O=C(c1cc2c(=O)n3ccccc3nc2s1)N1CCOCC1,1.09,0.0,·,10.0%,4.93*,19.0
CCc1cc(=O)oc2c(C)c(O)c(CN3CCCCC3)cc12,1.16,10.0,·,9.0%,3.91*,8.0
O=C(NC1CCCc2ccccc21)C1CCN(c2c3c(nc4ncnn24)CCC3)CC1 (configuration not stated),1.06,5.0,·,6.0%,4.71*,6.0
O=C(CS(=O)CC(=O)N(CC(=O)NC1CCCC1)C1CCCC1)Nc1ccc(F)cc1 (configuration not stated),0.98,2.0,i,5.0%,1.07,13.0
COc1ccc(-c2coc3c(CN4CCCCC4)c(O)c(CN4CCCCC4)c(O)c3c2=O)cc1,1.03,0.0,i,3.0%,1,26.0*
COc1ccc(Cl)cc1N(CC(=O)Nc1ccc2c(c1)OCCO2)S(C)(=O)=O,1.06,13.0,i,12.0%,1.07,23.0
CCc1nc2ccccc2n1CCC(C)C,0.99,4.0,i,4.0%,1.09,7.0
COc1ccc(-c2cc(C(=O)NCCN3CCOCC3)c3ccccc3n2)cc1,1.09,0.0,·,6.0%,4.89*,11.0
COc1nc(-c2ccc(Cl)cc2)ccc1-c1noc(-c2ccco2)n1,1.09,7.0,i,8.0%,1.71,0.0
Cc1c(OCc2nn[nH]n2)ccc2c3c(c(=O)oc12)CCC(C)C3 (configuration not stated),1.12,0.0,·,1.0%,3.83*,2.0
COC(=O)c1c(C)cc(C)n2c1nc1ccccc12,1.02,12.0,·,16.0%,3.53*,20.0
SMILES,Abs 340nm,MK inhibit,Spn DPM-DC inh,NADH enzymes,Autofluor 339,PMK inhibit
CCNC(=O)c1cc2c(=O)n3cccc(C)c3nc2n(Cc2ccc(C)cc2)c1=N,1.03,7.0,·,9.0%,3.8*,11.0
CCOc1ccc2[nH]c(C)c(CN3CCOCC3)c(=O)c2c1,1.11,7.0,i,13.0%,1.61,16.0
CSc1nnc(-c2ccccc2)o1,1.03,7.0,i,3.0%,1.14,2.0
COc1cccc(N2CCN(Cc3cccnc3)CC2)c1,1.09,51.0*,i,6.0%,1.02,0.0
CCOC(=O)c1sc2nc(NC(=O)C3CCCCC3)sc2c1C,1,2.0,i,4.0%,1.31,3.0
CN(C)c1oc(-c2ccccc2Cl)nc1C#N,1.05,5.0,i,3.0%,2.72*,11.0
CNc1nc(C)c(C(=O)OCc2ccccc2)s1,1.07,6.0,i,5.0%,1.05,6.0
CCCC(=O)N(Cc1cc2cc(C)ccc2[nH]c1=O)c1ccccc1OC,1.08,3.0,i,2.0%,1.29,3.0
O=C(Nc1ccccc1C(F)(F)F)c1cc(S(=O)(=O)N2CCOCC2)ccc1F,0.99,0.0,i,3.0%,1.08,0.0
COc1cccc(-c2nnc(Nc3nc4c(F)cccc4s3)o2)c1,1.32,4.0,·,8.0%,4.87*,12.0
Clc1ccccc1OCCCCN1CCCC1,1.04,40.0*,i,16.0%,1.11,7.0
COc1ccc(-c2nc(C#N)c(N3CCN(c4ccccc4)CC3)o2)cc1,0.99,10.0,i,6.0%,1.45,6.0
N#Cc1nc(-c2cccs2)oc1NCc1ccccc1,1.1,0.0,·,2.0%,2.38*,4.0
COc1ccc2nc3oc(C(=O)N4CCC(C(N)=O)CC4)cc3cc2c1,1.06,0.0,·,3.0%,5.11*,5.0
CCN(CC)C(=O)CN1CCN(c2ccccc2F)CC1,1.05,68.0*,i,23.0%,1.06,0.0
Cc1c(O)ccc2c3c(c(=O)oc12)CCC(C)C3 (configuration not stated),1.12,9.0,·,7.0%,3.67*,5.0
CCOC(=O)c1cc2nc(Nc3ccc(OC)cc3)sc2s1,1.13,0.0,+,15.0%,1.97,5.0
O=C(NC12CC3CC(CC(C3)C1)C2)c1cc2nc(-c3ccco3)cc(C(F)(F)F)n2n1,1.04,9.0,i,13.0%,2.88*,12.0
COc1ccc(N2CCN(C(=O)c3cn(C)c(=O)c4c3c3ccccc3n4C)CC2)cc1,1.08,2.0,i,5.0%,1.34,12.0
CC(C)N(C(=O)COc1ccc(Br)cc1Cl)C(C)C,1.03,6.0,i,12.0%,1.05,5.0
CCS(=O)(=O)N1CCC(C(=O)NCCc2ccccc2)CC1,1.01,0.0,i,8.0%,1.08,25.0*
Fc1ccc2[nH]c3c(N4CCN(C5CCCCC5)CC4)ncnc3c2c1,1.05,3.0,·,3.0%,2.34*,2.0
COc1ccc(OC)c(NC(=O)CSc2nc(C)cs2)c1,1,0.0,i,7.0%,1.03,20.0
Cc1cc(C)n2nc(NCc3cccc(Br)c3)nc2n1,1.07,8.0,·,10.0%,3.64*,11.0
Cc1ccc(C(C(=O)NC2CCCC2)N(Cc2cccnc2)C(=O)c2snc(C(N)=O)c2N)o1 (configuration not stated),1.1,9.0,i,13.0%,2.57*,7.0

# Screening results: PubChem BioAssay, SRMLSC
